Outcome and AC50 data for three compounds are collected here from PubChem BioAssay (EPA / NIEHS).

Holding throughout (conditions): mRNA level, 48 h; actives raise or lower the signal
Read-out in experiment [1]: Bcl-2 (BAD) gene, BAD (gene 572)
The experiment is described as follows: LTEA_HepaRG_BAD: Life Technologies and Expression Analysis (LTEA) Assay for Bcl-2 (BAD) gene using HepaRG (AID 2283469). The method, boiled down: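 HepaRG, 48 h exposure, 8-pt half-log curve from 100 uM in 0.5% DMSO, duplicates. Readout: TaqMan qRT-PCR for BAD mRNA, housekeeping-normalised (ACTB/GAPDH/POLR2A); gain or loss fitted against DMSO baseline.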

Read-out in experiment [2]: Bcl-2 (BAX) gene, BAX (gene 581)
The experiment is described as follows: LTEA_HepaRG_BAX: Life Technologies and Expression Analysis (LTEA) Assay for Bcl-2 (BAX) gene using HepaRG (AID 2283470). Put shortly: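 qRT-PCR read-out of BAX mRNA, normalized to three housekeeping genes, after 48 h chemical exposure of human HepaRG cells in serum-free induction medium; eight-point half-log series, top 100 uM, 0.5% DMSO vehicle; bidirectional fit versus DMSO.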

Read-out in experiment [3]: adenosine kinase (ADK) gene, ADK (gene 132)
The experiment is described as follows: LTEA_HepaRG_ADK: Life Technologies and Expression Analysis (LTEA) Assay for adenosine kinase (ADK) gene using HepaRG (AID 2283471). The method, boiled down: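 ADK expression quantified by qRT-PCR, normalised to three housekeeping genes, after 48 h exposure of HepaRG cells to eight concentrations (top 100 uM, half-log steps, duplicate, 0.5% DMSO). Up- or down-regulation fitted relative to vehicle.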

Read-out in experiment [4]: Alpha-fetoprotein (AFP) gene, AFP (gene 174)
The experiment is described as follows: LTEA_HepaRG_AFP: Life Technologies and Expression Analysis (LTEA) Assay for Alpha-fetoprotein (AFP) gene using HepaRG (AID 2283472). Put shortly:
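qRT-PCR (Fluidigm TaqMan) readout of AFP transcript, normalized to three housekeeping genes, fitted bidirectionally against 0.5% DMSO baseline. HepaRG cells received chemicals for 48 h in serum-free induction medium, top concentration 100 uM, half-log steps.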

Read-out in experiment [5]: Apolipoprotein A-V (APOA5) gene, APOA5 (gene 116519)
The experiment is described as follows: LTEA_HepaRG_APOA5: Life Technologies and Expression Analysis (LTEA) Assay for Apolipoprotein A-V (APOA5) gene using HepaRG (AID 2283474). The method, boiled down: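 APOA5 transcript levels were quantified by qRT-PCR, normalized to three housekeeping genes, after 48 h chemical treatment of HepaRG cells (8 points, 100 uM maximum, half-log steps, 0.5% DMSO). Curves fitted in both directions against vehicle.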

Read-out in experiment [6]: Apoptosis regulator Bcl-2 (Homo sapiens) (UniProt P10415)
The experiment is described as follows: LTEA_HepaRG_BCL2: Life Technologies and Expression Analysis (LTEA) Assay for Bcl-2 gene using HepaRG (AID 2283475). Put shortly:
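qRT-PCR read-out (Fluidigm TaqMan) of BCL2 transcript, normalised to three housekeeping genes, after 48 h chemical exposure of HepaRG cells; 8-point half-log series, top 100 uM, 0.5% DMSO vehicle. Gain or loss of signal fitted relative to DMSO baseline.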

Read-out in experiment [7]: Bcl-2 (BID) gene, BID (gene 637)
The experiment is described as follows: LTEA_HepaRG_BID: Life Technologies and Expression Analysis (LTEA) Assay for Bcl-2 (BID) gene using HepaRG (AID 2283476). Put shortly:
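HepaRG, 48 h exposure, 8-pt half-log series, top 100 uM, 0.5% DMSO vehicle, duplicates. Readout: BID mRNA by TaqMan qRT-PCR; housekeeping-normalized; bidirectional curve fit vs DMSO baseline.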

Read-out in a further experiment: Caspase-3 (Homo sapiens) (UniProt P42574)
The experiment is described as follows: LTEA_HepaRG_CASP3: Life Technologies and Expression Analysis (LTEA) Assay for cysteine-aspartic acid protease (CASP3) using HepaRG (AID 2283477). The method, boiled down: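 Expression of CASP3 was quantified by TaqMan qRT-PCR against three housekeeping genes (ACTB, GAPDH, POLR2A), bidirectionally versus 0.5% DMSO. HepaRG cultures received compounds in duplicate, top 100 uM with half-log steps, for 48 h in serum-free induction medium.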

Read-out in experiment [8]: Cytochrome P450 (CYP24A1), CYP24A1 (gene 1591)
The experiment is described as follows: LTEA_HepaRG_CYP24A1: Life Technologies and Expression Analysis (LTEA) Assay for Cytochrome P450 (CYP24A1) using HepaRG (AID 2283478). Put shortly: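 mRNA of CYP24A1 quantified by TaqMan qRT-PCR (ACTB/GAPDH/POLR2A normalization) after 48 h chemical exposure of HepaRG cells, top concentration 100 uM, half-log steps, 0.5% DMSO vehicle, duplicates. Curves fitted bidirectionally against DMSO baseline.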

Read-out in experiment [9]: Cytochrome P450 (CYP1A2), CYP1A2 (gene 1544)
The experiment is described as follows: LTEA_HepaRG_CYP1A2: Life Technologies and Expression Analysis (LTEA) Assay for Cytochrome P450 (CYP1A2) using HepaRG (AID 2283479). Put shortly:
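CYP1A2 transcript measured by TaqMan qRT-PCR against three housekeeping genes after 48-hour chemical exposure of HepaRG cells. Eight-point half-log series topping at 100 uM in 0.5% DMSO, duplicates; gain or loss fitted relative to vehicle.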

Read-out in experiment [10]: cysteine-aspartic acid protease (CASP8), CASP8 (gene 841)
The experiment is described as follows: LTEA_HepaRG_CASP8: Life Technologies and Expression Analysis (LTEA) Assay for cysteine-aspartic acid protease (CASP8) using HepaRG (AID 2283480). The method, boiled down: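 qRT-PCR readout of CASP8 mRNA, normalized to three housekeeping genes, after 48 h chemical exposure of HepaRG cells; 8-point half-log series, top 100 uM, 0.5% DMSO vehicle. Bidirectional curve fitting against DMSO baseline.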

Read-out in experiment [11]: Cytochrome P450 (CYP2B6), CYP2B6 (gene 1555)
The experiment is described as follows: LTEA_HepaRG_CYP2B6: Life Technologies and Expression Analysis (LTEA) Assay for Cytochrome P450 (CYP2B6) using HepaRG (AID 2283481). Put shortly:
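CYP2B6 transcript level quantified by qRT-PCR against three housekeeping genes, fitted bidirectionally relative to DMSO. HepaRG cultures received chemicals for 48 h, 8-point half-log series from 100 uM in 0.5% DMSO, duplicate wells, serum-free induction medium.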

Read-out in experiment [12]: Cytochrome P450 2C19 (Homo sapiens) (UniProt P33261)
The experiment is described as follows: LTEA_HepaRG_CYP2C19: Life Technologies and Expression Analysis (LTEA) Assay for CYP2C19 using HepaRG (AID 2283482). The method, boiled down:
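CYP2C19 transcript levels by qRT-PCR, normalized to three housekeeping genes, in HepaRG cells after 48 h chemical exposure. Eight-point half-log series topping at 100 uM, 0.5% DMSO vehicle. Increases and decreases both fitted against DMSO.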

Read-out in a further experiment: CYP2C8 (gene 1558)
The experiment is described as follows: LTEA_HepaRG_CYP2C8: Life Technologies and Expression Analysis (LTEA) Assay for CYP2C8 using HepaRG (AID 2283483). Put shortly: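 HepaRG (human liver line), 48 h chemical exposure, 8-pt half-log series from 100 uM, 0.5% DMSO vehicle. Readout: CYP2C8 transcript by qRT-PCR, housekeeping-normalized. Bidirectional fit vs DMSO baseline.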

Read-out in the next experiment: CYP2C9 (gene 1559)
The experiment is described as follows: LTEA_HepaRG_CYP2C9: Life Technologies and Expression Analysis (LTEA) Assay for CYP2C9 using HepaRG (AID 2283484). The method, boiled down: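 HepaRG, 48 h dosing, 8-pt half-log series, top 100 uM, 0.5% DMSO vehicle. Read-out: CYP2C9 transcript by TaqMan qRT-PCR, housekeeping-normalized (ACTB/GAPDH/POLR2A). Gain or loss fitted vs DMSO baseline.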

Read-out in the next experiment: CYP2E1 (gene 1571)
The experiment is described as follows: LTEA_HepaRG_CYP2E1: Life Technologies and Expression Analysis (LTEA) Assay for CYP2E1 using HepaRG (AID 2283485). Put shortly: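 CYP2E1 transcript was measured by TaqMan qRT-PCR in human HepaRG cultures after 48 h chemical exposure (top 100 uM, half-log steps, 0.5% DMSO vehicle). Housekeeping-gene normalization; gain or loss fitted relative to DMSO baseline.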

Read-out in the next experiment: CYP4A11 (gene 1579)
The experiment is described as follows: LTEA_HepaRG_CYP4A11: Life Technologies and Expression Analysis (LTEA) Assay for CYP4A11 using HepaRG (AID 2283486). The method, boiled down:
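Readout is CYP4A11 transcript level by qRT-PCR, normalized to three housekeeping genes and fitted bidirectionally against 0.5% DMSO. Human HepaRG cells were treated 48 h, in duplicate, with an 8-point half-log series topping at 100 uM.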

Read-out in experiment [13]: Cytochrome P450 3A4 (Homo sapiens) (UniProt P08684)
The experiment is described as follows: LTEA_HepaRG_CYP3A4: Life Technologies and Expression Analysis (LTEA) Assay for CYP3A4 using HepaRG (AID 2283487). The method, boiled down: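 Differentiated HepaRG cells, plated 48 h, then dosed 48 h in serum-free induction medium with 0.5% DMSO, 8 half-log concentrations up to 100 uM, duplicate. CYP3A4 mRNA by qRT-PCR, normalized to ACTB/GAPDH/POLR2A; bidirectional fit versus DMSO.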

Read-out in experiment [14]: DNA damage-inducible transcript 3 (DDIT3), DDIT3 (gene 1649)
The experiment is described as follows: LTEA_HepaRG_DDIT3: Life Technologies and Expression Analysis (LTEA) Assay for DNA damage-inducible transcript 3 (DDIT3) using HepaRG (AID 2283488). The method, boiled down:
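qRT-PCR readout (Fluidigm TaqMan), housekeeping-normalized to ACTB, GAPDH, POLR2A. HepaRG cells, 48 h exposure, 8-point half-log series from 100 uM in 0.5% DMSO, duplicates. Gain or loss of signal fitted against DMSO baseline.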

Read-out in a further experiment: BCL2L11 (gene 10018)
The experiment is described as follows: LTEA_HepaRG_BCL2L11: Life Technologies and Expression Analysis (LTEA) Assay for Bcl-2 (BCL2L11) gene using HepaRG (AID 2283473). Put shortly: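 BCL2L11 transcript levels are measured by Fluidigm qRT-PCR, normalized to three housekeeping genes. HepaRG cultures were plated 48 h, then treated 48 h with test chemical (top 100 uM, half-log, 0.5% DMSO vehicle); curves were fitted bidirectionally against DMSO.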

The source made the active and inactive calls. The calls were made as follows: active = hit-call score of the fitted dose curve at least 0.9, where 1 is the maximum; inactive = score below 0.9.

Sequence of Caspase-3 (Homo sapiens) (P42574 whole entry, looked up): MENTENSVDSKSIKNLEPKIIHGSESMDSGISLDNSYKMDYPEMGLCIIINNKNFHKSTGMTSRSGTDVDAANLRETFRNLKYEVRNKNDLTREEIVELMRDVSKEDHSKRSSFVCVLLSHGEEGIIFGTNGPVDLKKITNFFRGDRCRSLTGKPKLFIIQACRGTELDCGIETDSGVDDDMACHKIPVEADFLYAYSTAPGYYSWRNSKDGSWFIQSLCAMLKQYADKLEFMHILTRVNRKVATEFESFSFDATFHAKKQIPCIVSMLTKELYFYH
Sequence of Apoptosis regulator Bcl-2 (Homo sapiens) (P10415 whole entry, looked up): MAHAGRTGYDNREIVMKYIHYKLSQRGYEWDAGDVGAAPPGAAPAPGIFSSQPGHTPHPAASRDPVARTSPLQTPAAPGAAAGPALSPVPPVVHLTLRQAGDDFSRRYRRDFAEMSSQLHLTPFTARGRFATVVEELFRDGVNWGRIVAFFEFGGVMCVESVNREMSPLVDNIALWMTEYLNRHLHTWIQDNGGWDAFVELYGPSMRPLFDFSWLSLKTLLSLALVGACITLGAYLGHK
Sequence of Cytochrome P450 2C19 (Homo sapiens) (P33261 whole entry, looked up): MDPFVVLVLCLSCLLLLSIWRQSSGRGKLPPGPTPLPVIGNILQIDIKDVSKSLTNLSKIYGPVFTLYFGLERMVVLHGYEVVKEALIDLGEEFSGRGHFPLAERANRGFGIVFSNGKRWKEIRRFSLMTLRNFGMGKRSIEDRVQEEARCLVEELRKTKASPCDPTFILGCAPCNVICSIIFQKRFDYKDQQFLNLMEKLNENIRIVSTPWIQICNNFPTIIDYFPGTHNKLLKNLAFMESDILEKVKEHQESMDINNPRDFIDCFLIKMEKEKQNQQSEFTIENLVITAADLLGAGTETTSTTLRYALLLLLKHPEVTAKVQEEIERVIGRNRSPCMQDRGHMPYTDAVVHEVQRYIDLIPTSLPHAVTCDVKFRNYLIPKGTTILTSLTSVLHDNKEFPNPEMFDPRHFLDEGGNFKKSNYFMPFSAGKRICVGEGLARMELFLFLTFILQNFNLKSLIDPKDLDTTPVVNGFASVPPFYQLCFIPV
Sequence of Cytochrome P450 3A4 (Homo sapiens) (P08684 whole entry, looked up): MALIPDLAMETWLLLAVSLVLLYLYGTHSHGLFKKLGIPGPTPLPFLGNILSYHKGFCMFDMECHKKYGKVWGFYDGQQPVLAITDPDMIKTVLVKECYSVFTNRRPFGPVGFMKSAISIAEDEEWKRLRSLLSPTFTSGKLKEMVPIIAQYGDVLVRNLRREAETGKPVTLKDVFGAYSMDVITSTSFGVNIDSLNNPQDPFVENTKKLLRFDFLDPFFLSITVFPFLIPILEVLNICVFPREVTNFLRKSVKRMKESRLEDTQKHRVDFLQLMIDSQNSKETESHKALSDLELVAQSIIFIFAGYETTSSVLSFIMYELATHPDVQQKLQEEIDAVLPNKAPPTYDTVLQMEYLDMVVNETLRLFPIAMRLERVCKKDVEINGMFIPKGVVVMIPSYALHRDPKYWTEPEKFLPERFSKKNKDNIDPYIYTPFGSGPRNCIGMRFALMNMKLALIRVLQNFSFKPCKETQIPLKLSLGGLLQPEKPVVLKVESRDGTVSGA

As for `Cc1ccc(C)c(C)c1`, the compound was classed as inactive in experiment [1], in [2], in experiment [3], in [4], in experiment [5] and in experiment [6]. The result (in experiment [7]; with Caspase-3 (Homo sapiens); in experiment [8]; in experiment [9]; in experiment [10]; in experiment [11]) was inactive. The call (in experiment [12]; in the experiment with CYP2C8 (gene 1558); with CYP2C9 (gene 1559); with CYP2E1 (gene 1571); in the experiment with CYP4A11 (gene 1579); in [13]) was inactive. Also, the result in experiment [14] was inactive.
`Cc1ccccc1Cl`: the compound was classed as inactive (in experiment [1]; in [2]; in [3]; in experiment [4]; with BCL2L11 (gene 10018); in experiment [5]). Further, the compound was called inactive (in experiment [6]; in experiment [7]; with Caspase-3 (Homo sapiens); in [8]; in [9]; in experiment [11]). Besides, the call (in experiment [12]; with CYP2C8 (gene 1558); with CYP2E1 (gene 1571); with CYP4A11 (gene 1579); in experiment [13]; in experiment [14]) was inactive.
Regarding `CCCCC(CC)COC(=O)CC(C(=O)OCC(CC)CCCC)S(=O)(=O)O` (stereo not given), the AC50 was 80.7 µM (active) in experiment [1]; 81.6 µM (active) in [3]; 50 µM (active) in [7]; 81 µM (active) with Caspase-3 (Homo sapiens); 15.8 µM (active) in experiment [9]; 15.8 µM (active) in experiment [11]. Moreover, the AC50 in [12] was 89.9 µM (active); in the experiment with CYP2C8 (gene 1558), 15.8 µM (active); in the experiment with CYP2C9 (gene 1559), 88.1 µM (active); in the experiment with CYP2E1 (gene 1571), 76.5 µM (active); in experiment [14] it was 71.9 µM (active). For the same compound, the compound was classed as inactive (in experiment [2]; in experiment [4]; with BCL2L11 (gene 10018); in experiment [5]; in [6]; in experiment [8]). In addition, the outcome with CYP4A11 (gene 1579) was inactive.

The AC50 is the concentration at which the activity in the assay is half-maximal.
